Test results taken from PubChem BioAssay (NCI).
This is part of a sample that, as a whole, favours compounds with a hit. Of some 83,000 tested, about 20% had one in any assay.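 Activity criterion: percent growth below 10, measured after cells in 96-well plates were exposed to a single compound concentration for 48 hours.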 Unmarked numbers belong to inactive results. Active and inactive are the calls of the source.

Key:
Assay in all cases: NCI-60 one-dose screen, 48 h (100 = growth as untreated, 0 = no growth, -100 = all killed)
Settings in all cases: 10 µM
K-562 leukemia = tested on: K-562 leukemia
MALME-3M melanoma = tested on: MALME-3M melanoma
MDA-MB-231 breast = tested on: MDA-MB-231 breast
RXF 393 renal = tested on: RXF 393 renal
SF-268 CNS = tested on: SF-268 CNS
SF-295 CNS = tested on: SF-295 CNS
SF-539 CNS = tested on: SF-539 CNS
UACC-257 melanoma = tested on: UACC-257 melanoma
M14 melanoma = tested on: M14 melanoma
HCT-15 colon = tested on: HCT-15 colon
SNB-75 CNS = tested on: SNB-75 CNS
SNB-19 CNS = tested on: SNB-19 CNS
U251 CNS = tested on: U251 CNS
PC-3 prostate = tested on: PC-3 prostate
SK-MEL-5 melanoma = tested on: SK-MEL-5 melanoma
UACC-62 melanoma = tested on: UACC-62 melanoma
LOX IMVI melanoma = tested on: LOX IMVI melanoma
SK-MEL-28 melanoma = tested on: SK-MEL-28 melanoma
SK-MEL-2 melanoma = tested on: SK-MEL-2 melanoma
HT29 colon = tested on: HT29 colon

| SMILES | growth (K-562 leukemia) | growth (MALME-3M melanoma) | growth (MDA-MB-231 breast) | growth (RXF 393 renal) | growth (SF-268 CNS) | growth (SF-295 CNS) | growth (SF-539 CNS) | growth (UACC-257 melanoma) | growth (M14 melanoma) | growth (HCT-15 colon) | growth (SNB-75 CNS) | growth (SNB-19 CNS) | growth (U251 CNS) | growth (PC-3 prostate) | growth (SK-MEL-5 melanoma) | growth (UACC-62 melanoma) | growth (LOX IMVI melanoma) | growth (SK-MEL-28 melanoma) | growth (SK-MEL-2 melanoma) | growth (HT29 colon) |
| --- | --- | --- | --- | --- | --- | --- | --- | --- | --- | --- | --- | --- | --- | --- | --- | --- | --- | --- | --- | --- |
| CC(=O)c1nc2ccccc2n1CCN1CCN(C)CC1 | 15.3% | 17.6% | 42.9% | 48% | 48.1% | 153% | 35.3% | 49.8% | 20.5% | 98.9% | 6.87% (active) | 73.7% | 28.4% | 33.4% | 38.5% | 50.7% | 36.7% | 48% | 25.4% |  |
| O=C1Nc2ccccc2C1=NC1CCCCC1 | 100% | 90.9% | 103% | 107% | 96% | 98.3% | 99.7% | 100% | 106% | 105% | 88.1% |  | 101% | 94% | 94.3% | 105% | 87.5% | 115% | 88.6% | 99.2% |
| COc1ccc2c(c1)O/C(=C\c1ccc([N+](=O)[O-])o1)C2=O | 2.05% (active) | -37.1% (active) | 8.07% (active) | -74% (active) | -5.87% (active) | 9.85% (active) | -43.2% (active) | -13.1% (active) | -15.5% (active) | 2.39% (active) | 58.7% | 59.7% | 9.08% (active) | -2.47% (active) | 13% | -37.6% (active) | -64.7% (active) | 41.9% | -39.4% (active) |  |
| O=C(O)CCCCSc1ncnc2nc[nH]c12 | 102% | 96.2% | 113% | 105% | 98.9% | 101% | 102% | 99.6% | 103% | 102% | 102% |  | 95.5% | 99.1% | 101% | 111% | 92.3% | 112% | 92.4% | 106% |
| COc1ccc(/C=C2/CN(CCC#N)C/C(=C\c3ccc(OC)cc3)C2=O)cc1 | 1.95% (active) | -44.7% (active) | -25.4% (active) | -63% (active) | 0.448% (active) | -32.7% (active) | 9.73% (active) | 17.4% | 0.654% (active) | 0.438% (active) | 51.4% |  | -28.3% (active) | -11.7% (active) | -0.858% (active) |  | -53.7% (active) | 6.16% (active) |  | -37.6% (active) |
| COc1ccc(N2C(=O)C3c4[nH]c5ccc(OCc6ccccc6)cc5c4C4CCC(C(C)C)CC4C3C2=O)cc1 (centres undefined) | 117% | 107% | 101% | 102% | 96.7% | 114% | 118% | 96.1% | 124% | 16.3% | 31.3% |  | 18.8% | 88.3% | 99.5% | 94.2% | 90.1% |  |  | 89.3% |
| O=[N+]([O-])c1cccc(-c2ncc(-c3ccc(Cl)cc3Cl)[nH]2)c1 | -23.6% (active) | 125% | 67.7% | 95% | 54.4% | 93.7% | 101% | 109% | 5.51% (active) |  | 90.6% | 96.7% | -100% (active) | -82.6% (active) | 94.7% | 63.4% | -100% (active) | 92.8% |  | -65.2% (active) |
| O=C(N/N=C/c1ccccc1)C(Oc1ccccc1)c1ccccc1 (centres undefined) | 79% | 71.8% | 102% | 100% | 97.1% | 93.7% | 93.7% | 96.7% | 95.6% |  | 83.9% | 94.6% | 106% | 90.6% | 93.5% | 74.9% | 90.1% | 93.6% | 120% | 100% |
| CCCCCCN1C(=O)C2=C(c3ccc(Cl)cc3)Nc3c(c(C)nn3-c3ccccc3)C2c2ccccc21 (centres undefined) | 85.3% | 90.9% | 103% | 83.7% | 103% | 92.4% | 105% | 90.7% | 103% |  | 83.6% | 89.4% | 87.8% | 76.7% | 92.7% | 94.8% | 94.6% | 96.4% | 91.1% | 98.1% |
| CC/C(=C(/c1ccc(OCCN(C)C)cc1)c1ccc(OC(=O)CCCCC(=O)c2c(C)[nH]c(/C=C3\N=C(c4ccc[nH]4)C=C3OC)c2C)cc1)c1ccccc1 | 7.12% (active) | 39.5% | -17.5% (active) | 37.2% | 51.5% | 72.6% | 78.6% | 90.1% | -1.63% (active) |  | 42.3% | 91.8% | 43.5% | 42.3% | 36.4% | 75.1% | 14% | 85.6% | 69% | 14.3% |
| O=C1/C(=C\c2ccc(F)cc2)CN(C(=O)c2ccc([N+](=O)[O-])cc2)C/C1=C\c1ccc(F)cc1 | 1.96% (active) | 40.5% | 0.131% (active) | -2.85% (active) | 29.2% | 10.4% | 58% | 67% | 2.02% (active) |  | 56.7% | 67.5% | 9.03% (active) | 28.6% | 45.7% | 40.3% | -53.3% (active) | 65.1% | 74.5% | -56.9% (active) |
| Cc1ccc(NC(=O)Nc2c(Cl)cccc2Cl)cn1 | 47.7% | 109% | 95.4% | 77.3% | 116% | 117% | 97.7% | 99.6% | 96.1% |  | 92.1% | 102% | 89.8% | 83.8% | 87.1% | 78.7% | 101% | 130% | 91.4% | 130% |
| CS(=O)(=O)Nc1ccc(Nc2c3ccccc3nc3cc([N+](=O)[O-])ccc23)cc1 | 7.9% (active) | 22.6% | 50.9% | 34.5% | 11.6% | 4.34% (active) | 24.4% | 44.6% | 4.52% (active) |  | 41.3% | 43.3% | 21% | 44.4% | 13.5% | 32.2% | -27.1% (active) | 43.4% | 23.3% | 11.8% |
| c1ccc([I+]c2ccccc2)cc1 | 42.2% | 50.5% | 87.6% | 60.4% | 55.7% | 81% | 68.9% | 78.6% | 72.5% |  | 63.6% | 85.5% | 70.9% | 69.8% | 55.7% | 106% | 43.1% | 87.4% | 55.3% | 31.4% |
| CCCCOc1ccc(NC(=O)Nc2nnc(C)s2)cc1 | 83.8% | 118% | 90.7% | 110% | 109% | 87.4% | 95.3% | 22.5% | 91.4% |  | 105% | 98.2% | 93.2% | 92.5% | 102% | 82.5% | 78.9% | 106% | 105% | 99.4% |
| COc1cc(/C=C/C(=O)c2ccc(Cl)cc2)ccc1OS(=O)(=O)c1ccc(C)cc1 | 14.9% | 101% | 90.9% | 117% | 102% | 94.2% | 111% | 110% | 105% |  | 105% | 98.5% | 83.7% | 76.1% | 100% | 79.4% | 2.55% (active) | 106% | 108% | 28.5% |
